# Values joined by “and” are separate entries in the source; they are usually repeats but may differ in a detail not shown here. Equal values may be shown once. Active and inactive are the calls of the source. The call rests on the fitted dose curve.
# Target: Glucocorticoid receptor (Homo sapiens) (UniProt P04150)
# Assay: GR-EFC Redistribution (AID 451)
# Conditions: CHO-K1 GR-EFC translocation, beta-gal luminescence, 2 h
# Procedure, shortened: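 CHO-K1 cells expressing nuclear EA and GR-ED fragments of b-gal; compounds titrated up to 46 uM final, 2 h at 37 C. GR nuclear translocation read as complemented b-gal luminescence after 1 h RT detection.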
# Potency means the concentration at half of the fitted maximal effect.
# Glucocorticoid receptor (Homo sapiens), sequence (P04150 whole entry, looked up): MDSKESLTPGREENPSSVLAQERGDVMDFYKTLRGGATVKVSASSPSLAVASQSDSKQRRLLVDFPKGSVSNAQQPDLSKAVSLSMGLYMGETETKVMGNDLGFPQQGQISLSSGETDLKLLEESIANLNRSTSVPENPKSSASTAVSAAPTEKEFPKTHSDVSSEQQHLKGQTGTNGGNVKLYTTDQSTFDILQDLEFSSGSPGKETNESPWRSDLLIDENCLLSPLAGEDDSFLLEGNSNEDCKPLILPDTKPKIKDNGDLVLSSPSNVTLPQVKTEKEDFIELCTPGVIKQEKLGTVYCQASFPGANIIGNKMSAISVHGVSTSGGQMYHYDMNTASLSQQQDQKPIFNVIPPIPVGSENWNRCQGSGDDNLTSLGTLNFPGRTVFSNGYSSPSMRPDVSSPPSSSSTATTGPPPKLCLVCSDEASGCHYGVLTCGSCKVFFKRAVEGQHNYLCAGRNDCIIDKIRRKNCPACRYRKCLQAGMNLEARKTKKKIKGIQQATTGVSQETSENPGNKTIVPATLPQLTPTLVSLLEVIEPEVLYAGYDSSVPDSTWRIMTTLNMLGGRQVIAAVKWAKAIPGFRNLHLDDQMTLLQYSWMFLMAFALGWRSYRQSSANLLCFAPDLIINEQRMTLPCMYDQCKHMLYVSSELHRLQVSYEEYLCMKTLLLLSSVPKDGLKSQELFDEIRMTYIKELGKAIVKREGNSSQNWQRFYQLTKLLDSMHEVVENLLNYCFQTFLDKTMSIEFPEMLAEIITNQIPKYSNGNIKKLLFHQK
row,Structure (SMILES),Potency
1,CCOC(=O)c1cncn1[C@H](C)c1ccccc1,> 46 µM (inactive)
2,CC[C@@]1(O)C(=O)OCc2c1cc1n(c2=O)Cc2cc3ccccc3nc2-1,> 46 µM (inactive) and > 20.6 µM (inactive)
3,CNCCc1ccc(O)c(O)c1,> 46 µM (inactive)
4,CC1=NN=C(c2ccc(N)cc2)c2cc3c(cc2C1)OCO3,> 46 µM (inactive)
5,NC(=NCCC[C@H](N)C(=O)O)N[N+](=O)[O-],> 20.6 µM (inactive)
6,CCCCc1ccc(C(=O)O)nc1,> 46 µM (inactive) and > 20.6 µM (inactive)
7,Cc1nccc2c1[nH]c1ccccc12,> 46 µM (inactive) and > 20.6 µM (inactive)
8,COc1ccc(C(=O)c2c(C)n(CCN3CCOCC3)c3cc(I)ccc23)cc1,> 46 µM (inactive)
9,O=C(O)CC[N+](=O)[O-],> 46 µM (inactive)
10,c1ccc2sc(C3(N4CCCCC4)CCCCC3)cc2c1,> 46 µM (inactive)
11,S=C(NC1CCCCC1)N1CCC(c2cnc[nH]2)CC1,> 46 µM (inactive)
12,COC(=O)[C@@H](N)CCCN=C(N)N[N+](=O)[O-],> 46 µM (inactive)
13,CCCN1CCO[C@@H]2c3cc(O)ccc3OC[C@H]21,> 46 µM (inactive)
14,C[C@@H](N)Cc1cnc[nH]1,> 46 µM (inactive)
15,CC(C)Oc1cccnc1N(C)C1CCN(Cc2ccccc2)CC1,> 46 µM (inactive)
16,O=C(O)Cc1cnc[nH]1,> 46 µM (inactive)

row,Structure (SMILES),Potency
1,CC(=O)OCC1=C(C(=O)O)N2C(=O)[C@@H](N)[C@@H]2SC1,> 20.6 µM (inactive)
2,C#CCOC(=O)C1=CCCN(C)C1,> 46 µM (inactive)
3,CNCCc1c[nH]c2ccc(O)cc12,> 46 µM (inactive)
4,Cc1nc(-c2ccc(-c3ccc(C(=O)N4CCc5cc6c(cc54)C4(CCN(C)CC4)CO6)cc3)c(C)c2)no1,> 46 µM (inactive)
5,CCCN1CCC[C@H](c2cccc(O)c2)C1,> 46 µM (inactive)
6,Cc1c(C(=O)c2cccc3ccccc23)c2cccc3c2n1[C@H](CN1CCOCC1)CO3,> 46 µM (inactive)
7,NCc1cc(=O)[nH]o1,> 46 µM (inactive)
8,c1ccc(CCCN2CCN(CCOC(c3ccccc3)c3ccccc3)CC2)cc1,> 46 µM (inactive)
9,Clc1cnc(Oc2ccc(Oc3ncc(Cl)cc3Cl)cc2)c(Cl)c1,> 46 µM (inactive)
10,CN[C@@H]1C[C@@H](c2ccc(Cl)c(Cl)c2)c2ccccc21,> 46 µM (inactive)
11,O=c1cccc2n1CC1CNC[C@H]2C1,> 46 µM (inactive)
12,CCCN(CCC)[C@@H]1CCc2ccc(O)cc2C1,> 46 µM (inactive)
13,O=C1CCCN1CC#CCN1CCCC1,> 46 µM (inactive)
14,NCCc1c[nH]c2ccc(O)cc12,> 46 µM (inactive) and > 20.6 µM (inactive)
15,CC(=O)NCCc1c[nH]c2ccccc12,> 46 µM (inactive)

# Reference: PubChem BioAssay (NCATS)
